The test system of assay [1] is Thyroperoxidase (TPO), gene 54314. The experiment in a line: CCTE_Simmons_AUR_rTPO: CCTE's Amplex UltraRed Assay for Thyroperoxidase (TPO) Inhibition, Simmons Lab (AID 2283662).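 As to AC50: potency for loss of signal meaning inhibition of peroxidase activity.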 Summed up:
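Endpoint is decreased Amplex UltraRed fluorescence after a 30-min, 37C reaction of rat thyroid microsomes with 300 uM H2O2. Eight test concentrations (5 nM–87.5 uM final) in 0.5% DMSO, three biological replicates each.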

Assay [2] is described as follows: CCTE_Simmons_CellTiterGLO_HEK293T: Viability Assessment in CCTE's Assays for Thyroperoxidase (TPO) Inhibition, Simmons Lab (AID 2283665).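 As to AC50: cells exposed to compound for 24 h before readout; actives reduce ATP signal below DMSO vehicle meaning cytotoxicity.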 Summed up:
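ATP depletion measured in HEK293T cells after 24 h dosing (8 concentrations, 5 nM–87.5 uM final; DMSO 0.5%) using CellTiter-Glo luminescence; curves fit for loss of signal against DMSO baseline.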
Background: Cellular ATP, detected with luciferase, serves as a proxy for viable cell number.

Assay [3] is described as follows: Tanguay_ZF_120hpf_TR_legacy: (Legacy) Oregon State University Tanguay Lab 120 Hour Post-fertilization zebrafish Assay for Touch Response (AID 2283667). Summed up: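 Binary touch-response endpoint in larvae at 120 hpf after static waterborne exposure from embryo stage (28°C, 0.64% DMSO vehicle, 5 uM trimethyltin chloride as positive control); embryos dead at 24 or 120 hpf excluded; fitted as gain versus DMSO.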

Read-out in assay [4]: solute carrier (SLC10A1), SLC10A1 (gene 6554)
Put plainly: LTEA_HepaRG_SLC10A1: Life Technologies and Expression Analysis (LTEA) Assay for solute carrier (SLC10A1) using HepaRG (AID 2283657; active = hit-call score of the fitted dose curve at least 0.9, where 1 is the maximum; inactive = score below 0.9). The settings on record: mRNA level, 48 h; actives raise or lower the signal. Summed up: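 SLC10A1 transcript measured by TaqMan qRT-PCR, housekeeping-normalised, after 48 h chemical treatment of human HepaRG cells. Eight concentrations (half-log, max 100 uM, 0.5% DMSO vehicle) in duplicate; fitted bidirectionally against DMSO baseline.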

Read-out in assay [5]: matrix metalloproteinase-1 (MMP1), MMP1 (gene 4312)
Put plainly: LTEA_HepaRG_MMP1: Life Technologies and Expression Analysis (LTEA) Assay for matrix metalloproteinase-1 (MMP1) using HepaRG (AID 2283658; active = hit-call score of the fitted dose curve at least 0.9, where 1 is the maximum; inactive = score below 0.9). The settings on record: mRNA level, 48 h; actives raise or lower the signal. Summed up:
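HepaRG, ~100,000 cells/well, 48 h pre-culture; serum-free induction medium; test chemical 8 conc (max 100 uM, half-log), duplicate, 48 h; 0.5% DMSO; qRT-PCR MMP1, housekeeping-normalized; gain/loss fit vs DMSO.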

Read-out in assay [6]: Cytochrome P450 (CYP24A1_1), CYP24A1 (gene 1591)
Put plainly: LTEA_HepaRG_CYP24A1_1: Life Technologies and Expression Analysis (LTEA) Assay for Cytochrome P450 (CYP24A1_1) using HepaRG (AID 2283671; active = hit-call score of the fitted dose curve at least 0.9, where 1 is the maximum; inactive = score below 0.9). The settings on record: mRNA level, 48 h; actives raise or lower the signal. Summed up: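 Differentiated human HepaRG cells were exposed in duplicate for 48 h in serum-free induction medium to eight concentrations (top 100 uM, half-log steps, 0.5% DMSO). CYP24A1 mRNA was quantified by TaqMan qRT-PCR, normalized to ACTB, GAPDH and POLR2A, and fitted bidirectionally versus DMSO.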

Assay [7] can be described thus: CCTE_Padilla_ZF_144hpf_TERATOSCORE: (Legacy) CCTE's 144 Hour Post-fertilization zebrafish Assay Teratoscore, Padilla Lab (AID 2283679; active = hit-call score of the fitted dose curve at least 0.9, where 1 is the maximum; inactive = score below 0.9;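 as to AC50: zebrafish embryos with chorions exposed by immersion from 6-8 hpf to 5 dpf with daily renewal; teratogenicity score from eye scoring of death hatching and malformations at 144 hpf; higher score means more developmental defects relative to DMSO baseline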). Summed up:
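Larvae scored by eye at 144 hpf for death, hatching and malformations after a day in clean Hanks'. Before that, daily-renewed exposure at 80 uM (0.4% DMSO, 26C) from roughly 6-8 hpf through 5 dpf, 4 embryos per chemical.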

Assay [8] is described as follows: CEETOX_H295R_MTT_cell_viability: Viability Assessment in the CeeTox HT-H295R MTT Assay (AID 2283718; active = hit-call score of the fitted dose curve at least 0.9, where 1 is the maximum; inactive = score below 0.9;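 as to AC50: curve fitted both ways so AC50 may mark viability loss or gain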). Summed up: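 MTT reduction (0.5 mg/ml, 4 h at 37 C; absorbance at 570 and 650 nm) gave viability as background-corrected percent change versus controls. H295R cells had 48 h forskolin (10 uM) prestimulation, then 48 h chemical exposure at 0.1% DMSO.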
Assay [9] in a line: STM_H9_OrnithineISnorm_perc: Stemina devTOX quickPredict H9 human embryonic stem cell (hESC)-based Assay for Ornithine (ORN) Metabolite Biomarker, Normalized (AID 2283712; active = hit-call score of the fitted dose curve at least 0.9, where 1 is the maximum; inactive = score below 0.9;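 also: ornithine released into spent medium during last day measured by mass spectrometry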). Summed up: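 Metabolite endpoint from spent media of pluripotent H9 cells treated 72 h with daily re-feeding; ornithine measured by UPLC-HRMS against its 13C spike-in and referenced to the median 0.1% DMSO vehicle response.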

Assay [10] can be described thus: STM_H9_CystineISnorm_perc: Stemina devTOX quickPredict H9 human embryonic stem cell (hESC)-based Assay for Cystine (CYSS) Metabolite Biomarker, Normalized (AID 2283713; active = hit-call score of the fitted dose curve at least 0.9, where 1 is the maximum; inactive = score below 0.9). Summed up:
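Normalized cystine level in conditioned medium from the final 24h of a 72h treatment of pluripotent H9 cells (daily media and compound renewal). Quantified by UPLC-HRMS with C13-labeled internal standard; scaled to median of 0.1% DMSO vehicle wells.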

This passage reports AC50 and outcome results from PubChem BioAssay (EPA / NIEHS).

Each structure is given as a SMILES string. Inconclusive results are not listed. Calls of active or inactive are those of the source. The calls were made as follows, unless noted: active = hit-call score of the fitted dose curve at least 0.9, where 1 is the maximum; inconclusive = response in the unintended direction; inactive = score below 0.9.

As usually defined, the AC50 is the concentration giving half of the maximal activity seen. On to `C/C=C/c1ccc(OC)cc1`, for which the AC50 in assay [1] was 28.4 µM (active). The compound was called inactive in [2].

On to `C/C=C/C=C/C(=O)O`, for which the AC50 in [1] and in assay [2] was 48.8 µM (active) each time. Besides, the outcome in [3] was inactive.

Turning to `Cc1occc(=O)c1O`, the outcome in [4], in [5], in [2], in [3] and in assay [6] was inactive. For the same compound, the AC50 in assay [1] was 21.7 µM (active).

Take `S=c1[nH]c2ccccc2s1`: the values for the AC50 in [1], in assay [3] and in assay [7] were 0.433 µM (active), 12.3 µM (active) and 31.1 µM (active), respectively. Besides, the compound was classed as inactive in assay [2] and in assay [8].

With `CCCCCCCCCC[N+](C)(C)[O-]`, the compound was classed as inactive in assay [4], in assay [5], in assay [3], in assay [6], in [7] and in assay [9]. For the same compound, in assay [8], the compound was classed as inactive. Besides, the AC50 in [10] is 25 µM (active).

On to `CCOCCOCCO`, for which, in assay [3], the outcome was inactive.

Turning to `CC(C)NCC(O)c1ccc(O)c(O)c1` (stereo not drawn), the AC50 in assay [1] was 0.616 µM (active). For the same compound, the result in assay [2] and in [3] was inactive.

For the compound `c1ccc2occc2c1`, the outcome in [3] was inactive.

With `O=C1O[C@H]([C@H](O)CO)C(O)=C1O`, in assay [1], the half-maximal activity concentration (AC50) is 43.8 µM (active). The compound was classed as inactive in assay [2], in assay [3] and in [7].

On to `CCCCCCCCCCCCCCOS(=O)(=O)O`, for which the AC50 is 43.8 µM (active) in assay [1], 22.3 µM (active) in assay [2], 32.6 µM (active) in [3] and 15.3 µM (active) in [7].

As to `Oc1ccc(O)cc1`, the values for the AC50 in assay [1], in assay [2] and in [7] were 0.767 µM (active), 35.4 µM (active) and 15.6 µM (active), respectively. Besides, the call in assay [3] and in assay [8] was inactive.

Take `CCCCC(CC)CO` (stereo not drawn): the call in assay [4], in assay [5], in assay [3] and in assay [6] was inactive.

Turning to `CC(C)(C)c1ccccc1`, the compound was called inactive in assay [3].

On to `Cc1ccc(C(C)(C)C)c(O)c1`, for which the AC50 in [1] is 30 µM (active); in assay [2] it was 22.3 µM (active); in assay [7], 92.9 µM (active). The outcome in [3], in assay [9] and in assay [10] was inactive.

Regarding `COC(=O)[C@H]1[C@H]2C[C@@H]3c4[nH]c5cc(OC)ccc5c4CCN3C[C@H]2C[C@@H](OC(=O)c2cc(OC)c(OC)c(OC)c2)[C@@H]1OC`, the results for the AC50 in assay [1] and in [2] were 7.3 µM (active) and 45.3 µM (active), respectively. The result in assay [3] and in assay [9] was inactive.

Regarding `Cc1cc(Cc2ccc(N)c(C)c2)ccc1N`, the AC50 in assay [1] is 0.844 µM (active); in assay [7], 88.5 µM (active). In addition, the compound was called inactive in assay [2], in [3], in assay [9], in assay [10] and in [8].

Take `Cc1cc(SC2=C(O)C[C@@](CCc3ccc(N)cc3)(C(C)C)OC2=O)c(C(C)(C)C)cc1CO`: the AC50 in [1] was 0.738 µM (active); in [2], 3.9 µM (active); in assay [7], 16.4 µM (active). The compound was called inactive in [3].

As to `O=Cc1ccccc1C=O`, the AC50 is 41.8 µM (active) in assay [1], 4.91 µM (active) in [2] and 1.15 µM (active) in assay [7]. The result in assay [3], in assay [9] and in assay [10] was inactive.

As for `Oc1ccccc1O`, the AC50 is 0.84 µM (active) in assay [1], 34.4 µM (active) in [2] and 60.1 µM (active) in assay [7]. In addition, the compound was called inactive in assay [3] and in assay [8].

Regarding `CC1(C)C(=O)NC(=O)N1CO`, the outcome in assay [1], in assay [2] and in [3] was inactive.

For `O=C1c2c(O)cccc2Cc2cccc(O)c21`, the AC50 in assay [1] was 11.9 µM (active). Further, the compound was called inactive in [2] and in assay [8].

Turning to `CN(C)CCCN1c2ccccc2Sc2ccc(Cl)cc21`, the half-maximal activity concentration (AC50) is 21 µM (active) in assay [4]; 84.9 µM (active) in assay [5]; 6.24 µM (active) in [7]; 3.51 µM (active) in assay [9]; 0.751 µM (active) in assay [10]. The outcome in assay [3] and in [6] was inactive.

Take `CCC(C)N(C)C(=O)c1cc2ccccc2c(-c2ccccc2Cl)n1` (stereo not drawn): the AC50 in assay [4] was 37.7 µM (active); in assay [3], 26.8 µM (active); in [7], 16.3 µM (active). Further, the compound was called inactive in assay [5], in assay [6], in assay [9], in [10] and in [8].

Regarding `CCCCCCC(CCCCCCCCCCC(=O)OCC(COC(C)=O)OC(C)=O)OC(C)=O` (stereo not drawn), the call in [4], in assay [5], in [3] and in [6] was inactive. Moreover, the concentration at half-maximal activity (AC50) in [7] was 7.74 µM (active).

For `CSc1ccc(Oc2ccc(S(N)(=O)=O)cc2CN(C)C)cc1C`, the half-maximal activity concentration (AC50) in [3] is 50.9 µM (active).

For the compound `CCCC(=O)O`, the outcome in assay [3] was inactive.

`Cc1c(C)c2c(c(C)c1O)CCC(C)(COc1ccc(CC3SC(=O)NC3=O)cc1)O2` (stereo not drawn): the AC50 in [1] was 1.91 µM (active); in [2], 19 µM (active); in assay [7], 1.67 µM (active); in [8], 32.1 nM (active). Also, in assay [3], the compound was classed as inactive.

With `Nc1nc(=S)c2[nH]cnc2[nH]1`, the AC50 in assay [1] was 0.414 µM (active); in assay [2] it was 1.29 µM (active); in assay [9], 3.06 µM (active); in [10] it was 2.13 µM (active); in assay [8], 2520 nM (active). In addition, the compound was classed as inactive in [3].

With `O=C1OC(c2ccc(O)cc2)(c2ccc(O)cc2)c2ccccc21`, the AC50 in [1] is 2.99 µM (active); in assay [2], 43.8 µM (active). In addition, the outcome in [3], in assay [9], in [10] and in assay [8] was inactive.

`CN(C)C(=O)NC1(c2ccccc2)CCN(CC[C@@]2(c3ccc(F)c(F)c3)CN(C(=O)c3ccccc3)CCO2)CC1`: the outcome in assay [3] was inactive.

On to `O=C(N[C@@H](c1ccccc1)[C@@H]1CCCCN1)c1cccc(C(F)(F)F)c1Cl`, for which the outcome in assay [3] was inactive. Further, the concentration at half-maximal activity (AC50) in assay [7] was 20.3 µM (active).

Consider `O=C(O)c1[nH]n(-c2ccc(S(=O)(=O)O)cc2)c(=O)c1N=Nc1ccc(S(=O)(=O)O)cc1`, for which, in [3], the compound was classed as inactive.
